Whole data set: some 140,000 sequences, median “enrichment ratio after two sorts for PhoP signalling” near 0, cut for the highest 2% near 11. For the sample, the highest values were picked, then their nearest neighbours and some sequences at random.
B1: PhoQ; a variant is named by its letters at X, in order, P23837 (parent)
chain: MKKLLRLFFPLSLRVRFLLATAAVVLVLSLAYGMVALIGYSVSFDKTTFRLLRGESNLFYTLAKWENNKLHVELPENIDKQSPTMTLIYDENGQLLWAQRDVPWLMKMIQPDWLKSNGFHEIEADVNDTSLLLSGDHSIQQQLQEVREDDDDAEMTHSVAVNVYPATSRMPKLTIVVVDTIPVELKSSYMVWSWFIYVLSANLLLVIPLLWVAAWWSLRPIEALAKEVRELEEHNRELLNPATTRELTSLVRNLNRLLKSERERYDKYRTTLTDLTHSLKTPLXXLQXXLRSLRSEKMSVSDAEPVMLEQISRISQQIGYYLHRASMRGGTLLSRELHPVAPLLDNLTSALNKVYQRKGVNISLDISPEISFVGEQNDFVEVMGNVLDNACKYCLEFVEISARQTDEHLYIVVEDDGPGIPLSKREVIFDRGQRVDTLRPGQGVGLAVAREITEQYEGKIVAGESMLGGARMEVIFGRQHSAPKDE

Variants of: B1
Assay: enrichment ratio after two sorts for PhoP signalling (ratio (wild type AVST 3.29)); higher = more functional
Conditions: with PhoP (E. coli)

Variant	enrichment ratio
HEGR	≤ 0.25
IMAF	≤ 0.25
LWKN	≤ 0.25
VRPW	≤ 0.25
HNFA	≤ 0.25
TPCH	≤ 0.25
VYYN	≤ 0.25
VLGI	≤ 0.25
CLLN	≤ 0.25
SHCN	13.2
CLCN	23.2
GLCI	9.01
THCN	4.64
STCN	8.56
ELCN	≤ 0.25
WLCN	≤ 0.25
SHLN	2.15
GLCN	12.8
GLLN	≤ 0.25
SLCN	11.5
VNQW	≤ 0.25
HNQK	≤ 0.25
YVDP	≤ 0.25
RGYW	≤ 0.25

Variant	enrichment ratio
TCKY	≤ 0.25
SICN	20.7
SILN	8.2
FSCN	≤ 0.25
SVCN	19.4
NSCN	≤ 0.25
KYCN	≤ 0.25
SSLN	6.84
KSCN	≤ 0.25
SVNL	≤ 0.25
SSCN	16.9
TSCN	26.6
SVLN	7.1
KIAC	≤ 0.25
GADV	≤ 0.25
GNVT	≤ 0.25
LQFF	≤ 0.25
YIPQ	≤ 0.25
LFCN	≤ 0.25
RNVA	≤ 0.25
IHQN	≤ 0.25
VDDC	≤ 0.25
DQCK	≤ 0.25
LVLE	≤ 0.25

Variant	enrichment ratio
SQCN	10.1
SCCN	17.1
VCCN	≤ 0.25
LVPD	≤ 0.25
TRFL	≤ 0.25
DSSW	≤ 0.25
EETG	3.69
MITR	≤ 0.25
SGGY	22.8
SGYI	2.6
SGNY	≤ 0.25
SGWY	≤ 0.25
SGDY	≤ 0.25
SGAY	15.2
MFNP	≤ 0.25
RNKF	≤ 0.25
GSHF	≤ 0.25
KSCF	≤ 0.25
GSWI	≤ 0.25
GSTI	12.2
GSLY	7.32
GSCF	11.5
MERP	≤ 0.25
VWLN	≤ 0.25

Variant	enrichment ratio
DNMN	≤ 0.25
NAMK	≤ 0.25
KALK	≤ 0.25
NALK	≤ 0.25
AALK	12
AAMK	35.5
YTLK	≤ 0.25
ATLK	17
AALT	11.9
AIMK	≤ 0.25
AAAT	≤ 0.25
ATLA	9.51
AALA	7.36
HSVK	≤ 0.25
TFLL	3.21
PAYK	≤ 0.25
PNPY	≤ 0.25
GVVL	1.14
FWES	≤ 0.25
MFHN	≤ 0.25
VGKH	≤ 0.25
TSNS	12.8
TSNW	≤ 0.25
TSAT	11.6

Variant	enrichment ratio
KSNT	≤ 0.25
TSNT	11.9
KSAT	≤ 0.25
NSAT	≤ 0.25
TSNY	8.01
KSNS	≤ 0.25
GLRK	≤ 0.25
FLKG	0.285
GCSH	≤ 0.25
AATM	0.767
RWIC	≤ 0.25
FLKL	≤ 0.25
GIVG	10.4
GICP	≤ 0.25
GNCS	7.94
GICG	15.9
GICN	13.8
GNCG	≤ 0.25
GICI	7.05
GNCA	9.24
GILN	10.6
GNCN	≤ 0.25
GICS	11.2
GICA	11.2

Variant	enrichment ratio
CLFS	≤ 0.25
WHNW	≤ 0.25
WMSA	≤ 0.25
HCSR	≤ 0.25
TYDS	≤ 0.25
MLEL	≤ 0.25
MVPY	≤ 0.25
MVIV	≤ 0.25
MVHV	≤ 0.25
MVPA	≤ 0.25
MVAN	15.8
MVAV	11.4
MVYI	≤ 0.25
MVNL	≤ 0.25
MVWN	13.3
MVYK	17.6
GVAN	≤ 0.25
MVYD	≤ 0.25
GDLC	1.96
LWEG	≤ 0.25
RTKT	≤ 0.25
QLML	≤ 0.25
KICA	≤ 0.25
LLMY	≤ 0.25

Variant	enrichment ratio
FMIW	≤ 0.25
YMVF	≤ 0.25
NLLC	≤ 0.25
MVTG	≤ 0.25
MVMG	1.65
MVAG	12.7
LDKC	≤ 0.25
PPTY	≤ 0.25
TEYH	20.6
TEGH	18.1
TEGP	≤ 0.25
HPGH	≤ 0.25
TESH	32.2
NESH	≤ 0.25
HPYH	≤ 0.25
VEIH	≤ 0.25
TEIH	11.4
TEES	≤ 0.25
QEIH	≤ 0.25
TETH	10.3
DYRT	≤ 0.25
NIFH	≤ 0.25
YEYG	≤ 0.25
TSWM	16.2

Variant	enrichment ratio
TSTM	25.6
KSAM	≤ 0.25
MMWM	≤ 0.25
MMTM	10.9
TSGM	19.2
KSWM	≤ 0.25
KSGM	≤ 0.25
NSAM	≤ 0.25
TSAM	13.8
NVTM	≤ 0.25
MMGM	1.99
HFPI	≤ 0.25
TFKM	≤ 0.25
INVC	≤ 0.25
KVGI	≤ 0.25
GLDQ	≤ 0.25
DESQ	≤ 0.25
RFAC	≤ 0.25
KYGF	≤ 0.25
SEGF	12.8
SRGF	0.392
KYMF	≤ 0.25
STMF	11.1
STGF	11.4

Variant	enrichment ratio
SEMF	20.6
STHF	≤ 0.25
SQGF	0.381
MQAN	2.41
VFHF	≤ 0.25
QYTY	≤ 0.25
GGWG	≤ 0.25
IALA	≤ 0.25
AVFF	≤ 0.25
YVCH	0.383
GERH	≤ 0.25
DKRH	≤ 0.25
GTLM	14.5
SFLM	4.5
HILM	≤ 0.25
GYLM	≤ 0.25
SNLM	12
GALM	12.1
SELM	15.6
SLLM	6.84
GMLM	1.25
SRLM	8.53
SILM	0.906
LTLM	2.03

Variant	enrichment ratio
SPGC	≤ 0.25
GWTC	≤ 0.25
WFGV	≤ 0.25
IFGQ	≤ 0.25
VSCI	7.51
VLVC	≤ 0.25
SCAA	5.68
PIFW	1.39
LQRE	≤ 0.25
NQHW	≤ 0.25
KQLM	≤ 0.25
SALM	12.7
ITLM	8.61
QCLM	≤ 0.25
VCLM	4.34
ATLM	21.4
IILM	0.265
GCLM	16.5
TTLM	16.5
YTLM	9.3
YLIN	≤ 0.25
MTRF	≤ 0.25
FHGK	≤ 0.25
PTLY	≤ 0.25

Variant	enrichment ratio
EFRH	≤ 0.25
APYT	≤ 0.25
YSRL	≤ 0.25
LVSS	≤ 0.25
DSTR	≤ 0.25
IRCW	≤ 0.25
TYHN	≤ 0.25
GEDL	≤ 0.25
VNLM	22.6
VFLM	≤ 0.25
MCLM	6.74
GIPM	≤ 0.25
MNLM	15.1
GFLM	2.69
GILM	15.7
TNLM	2.74
GNLM	17.5
GIYR	≤ 0.25
VYLM	≤ 0.25
LNLM	≤ 0.25
AYGP	≤ 0.25
WTPP	≤ 0.25
ECHD	≤ 0.25
DMYC	≤ 0.25

Variant	enrichment ratio
TAWF	5.36
GYWP	≤ 0.25
GPLY	≤ 0.25
SPLM	≤ 0.25
MPLM	≤ 0.25
MTLM	13.8
GKVM	≤ 0.25
STLM	11.2
MNIM	12.3
MNPM	≤ 0.25
GKLA	≤ 0.25
GKLM	12.5
MMLM	≤ 0.25
MNCK	≤ 0.25
WSKW	≤ 0.25
HRWY	≤ 0.25
RRQK	≤ 0.25
PAKQ	≤ 0.25
VEYL	≤ 0.25
MFKL	≤ 0.25
KGPS	≤ 0.25
KVQA	≤ 0.25
SRTV	≤ 0.25
SYTV	0.308

Variant	enrichment ratio
NAMF	≤ 0.25
SMTV	11.4
SVTV	11.3
SVDV	≤ 0.25
KITV	≤ 0.25
SMDV	≤ 0.25
SDTV	13.5
SAMF	14.8
KFTV	≤ 0.25
KAMF	≤ 0.25
YFHI	≤ 0.25
TFLR	0.372
GGFA	≤ 0.25
GQMI	≤ 0.25
LTAP	≤ 0.25
RPSV	≤ 0.25
WEGK	≤ 0.25
QYAI	≤ 0.25
